Reference: PubChem BioAssay AID1850 (Southern Research Specialized Biocontainment Screening …, 2009)
About 1,000 (0.32%) of roughly 310,000 compounds were called active. Not all results are given here. Entries with a potency or affinity are not part of this list. Values without a mark were called inactive. The rule behind the calls is not given here.

assay: PhoP regulon inhibitors, Salmonella typhi PhoP promoter GFP reporter, confirmatory (AID 1850); settings: fluorescence, 4 h, at 50 µM, hits give high values;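 note: 0% = induced wells with vehicle and 100% = uninduced wells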

SMILES | inhibition [%]
O=C(Nc1cccc(S(=O)(=O)N2CCOCC2)c1)c1cnccn1 | -6.33
Cn1c(-c2ccc(F)cc2)cnc1NCc1cccc([N+](=O)[O-])c1 | 9.25
COc1ccc(N2CCN(c3nc(Cl)nc(Nc4ccc(F)cc4)n3)CC2)cc1 | -8.76
Fc1ccc(Nc2nc(N3CCOCC3)nc(N3CCOCC3)n2)cc1 | 4.25
CCCOc1cc2c(C#N)c(N3CCCC3)nc(N)c2c(N)n1 | 1.34
N#Cc1c(N)c(C#N)c(-c2ccc3c(c2)OCO3)c2c1CCCC2 | -3.29
O=[N+]([O-])c1ccc(-c2cnc[nH]2)cc1 | 1.02
Nc1c(-c2ccc(Cl)cc2)cnc2ncnn12 | 8.81
Nc1ncncc1-c1ccc2ccccc2c1 | -7.33
Nc1ncc(-c2ccc([N+](=O)[O-])cc2)cn1 | 4.2
COc1ccc2cc(C(=O)C3CCCN(C(=O)c4cnccn4)C3)ccc2c1 (centres undefined) | 8.69
CCc1ccccc1NC1=NCC(=O)N1C1CCCC1 | 0.33
COc1ccc(Nc2nc(C)cc(C)c2C#N)c(OC)c1 | -0.58
COc1ccccc1CNC(=O)C1CCCN(S(C)(=O)=O)C1 (centres undefined) | -3.93
CCOC(=O)c1ccc(NC(=S)NCc2ccccc2)cc1 | 4.39
Cc1ccc(S(=O)(=O)N2CCN(S(=O)(=O)c3cccs3)CC2)cc1 | -0.13
CCOc1ccc(NC(=O)CSc2nnc(-c3ccncc3)n2CC2CCCO2)cc1 (centres undefined) | -0.03
CCNC(=O)NCCNC(=O)c1cc(OCC(F)(F)F)ccc1OCC(F)(F)F | 1.77
O=C(c1ccc(-n2cncn2)c([N+](=O)[O-])c1)N1CCN(S(=O)(=O)c2ccc(F)c(F)c2)CC1 | 9.27
CCCOc1ccc(C(=O)NNC(=S)NC(=O)c2ccccc2)cc1 | 2.22
CCCCC(=O)NC(=S)NNC(=O)c1ccc(OC)cc1 | -8.34
CCCOc1ccc(C(=O)NNC(=S)NC(=O)c2cccs2)cc1 | 19.7

SMILES | inhibition [%]
Cc1ccc(C(=O)NNC(=S)NC(=O)c2ccco2)cc1 | -11.8
CCC(=O)NC(=S)NNC(=O)c1ccc(OC)cc1 | 18.2
O=C(NNC(=S)NC(=O)c1ccc(Br)cc1)c1ccc([N+](=O)[O-])cc1 | 0.22
COc1ccc(C(=O)NNC(=S)NC(=O)c2ccco2)cc1 | 5.07
C=C(C)CNC(=S)NNC(=O)c1ccc(Br)cc1 | -8.67
O=C(Nc1nc(-c2ccccc2Cl)cs1)c1cccnc1 | 3.73
CC(C)(C)c1cc(OC(=O)c2ccccc2F)ccc1O | -1
CC(=O)NC(=S)Nc1cc(C(F)(F)F)ccc1N1CCOCC1 | -8.24
CCC1(C)SC(NC(C)=O)=NN1C(C)=O (centres undefined) | -7.92
Cc1cc(=O)[nH]c(N/N=C/c2cccc(Br)c2)n1 | 5.33
Cc1onc(-c2ccccc2)c1C(=O)OCC(=O)N(CC(C)C)c1c(N)n(Cc2ccccc2)c(=O)[nH]c1=O | 0.02
Cc1ccsc1C1CC(=O)Nc2ccccc2S1 (centres undefined) | 3.75
CCN(CC(=O)NCc1ccc(Cl)cc1)C(=O)CCc1ccccc1 | 8.65
c1ccc(CN2CCN(C(c3ccccc3)c3nnnn3Cc3ccccc3)CC2)cc1 (centres undefined) | -8.11
COc1cc(N)c(Cl)cc1C(=O)OCC(=O)N1CCCC1 | -3.7
C=CCNC(=S)NNC(=O)c1ccc(OCCC)cc1 | 0.33
CCC(=O)NC(=S)NNC(=O)c1ccc(O)cc1 | -2.12
CSc1ncccc1C(=O)N1CCCC(C(=O)c2ccc3ccccc3c2)C1 (centres undefined) | 0.25
CC(C)(C)c1ccc(OCCNCc2ccccc2)cc1 | 3.96
Cc1cc(C(C)(C)C)ccc1OCCOCCN1CCCC1 | -9.74
Cc1cc(C(C)(C)C)ccc1OCCN(C)C | -2.78
C[N+](C)(CCOc1ccccc1)Cc1ccccc1 (tested in a mixture with another compound) | -4.3

SMILES | inhibition [%]
N/C(=N/[N+](=O)[O-])N1CCN(C(=O)c2ccc(Cl)cc2)CC1 | 9.05
O=C(NC1CCS(=O)(=O)C1)c1ccc(-c2ccc(Br)cc2)o1 (centres undefined) | -6.5
O=C(NCCc1ccccc1Cl)c1ccc2nc3ccccc3c(=O)n2c1 | -1.95
CCOC(=O)COc1cc([N+](=O)[O-])cc2cccnc12 | 1.87
O=[N+]([O-])c1ccc(Sc2cccc3cccnc23)cc1 | -0.7
NC(N)=NC(=S)Nc1ccc(Cl)cc1 | 18.1
CC(C)N=C(N)N=C(N)Nc1ccc(Cl)cc1 | 28.9
COc1ccc(C(=O)N/C(=C\c2ccco2)C(=O)NC2CCS(=O)(=O)C2)cc1 (centres undefined) | -6.19
O=C(Nc1nnc(-c2cccs2)o1)c1ccco1 | 9.01
N#Cc1ccc(C(=O)Nc2nnc(-c3cccs3)o2)cc1 | 21.1
O=C(Nc1nnc(C2=COCCO2)o1)c1cccc(C(F)(F)F)c1 | -4.95
O=C(Nc1nnc(-c2cccs2)s1)c1cccc(F)c1 | -2.5
CN(C)S(=O)(=O)c1ccc(C(=O)Nc2nnc(-c3cccs3)o2)cc1 | -4
COc1cccc(C(=O)Nc2nnc(-c3cccs3)o2)c1 | 17.3
Cc1cc(C(=O)COC(=O)c2nc3nccc(C)n3n2)c(C)n1CC1CCCO1 (centres undefined) | -1.82
COCCn1c(CCC(=O)O)ccc1-c1cccs1 | 3.14
O=C(O)c1ccccc1-n1c(-c2ccccc2)cc2c1CCCC2=O | -1.82
CC(C)CC1Nc2ccc(C(=O)NCc3ccc4c(c3)OCO4)cc2NC1=O (centres undefined) | 1.92
Cc1nccn1Cc1ccccc1 | 9.82
COc1ccc(Cl)cc1NC(=S)NCCc1ccc(S(N)(=O)=O)cc1 | 1.57
